Bioassay records from PubChem.
Only some compounds are listed: those with a hit (about 19% of all), similar ones and a draw of the others.
TDP1 cell CPT = DT40-hTDP1 cell growth loss with CPT. chicken DT40 Tdp1-/-;hTDP1 cells + 20 nM CPT, ATP luminescence, 48 h. Potency, µM (series often up to 46.2 µM), actives largely listed as inhibitors. actives 12% (n = 420,000). AID 686979; note: nearly all actives have a fitted effect of over 55% in size
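Chicken DT40 Tdp1-/- cells stably complemented with human TDP1 were seeded at 400 cells/well in medium containing 20 nM camptothecin, exposed to pin-transferred compounds, and grown at 37 °C for at least 48 hr. Viability was read as ATP luminescence.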
ASM inhibitor = blocks human secretory acid sphingomyelinase. Potency, µM (highest dose often 57.5 µM), most hits filed as inhibitors. P17405. placental ASM, HMU-PC fluorogenic substrate, 60 min. AID 504937. actives 0.006% (n = 340,000)
Target sequence (P17405 47-631 limits assumed): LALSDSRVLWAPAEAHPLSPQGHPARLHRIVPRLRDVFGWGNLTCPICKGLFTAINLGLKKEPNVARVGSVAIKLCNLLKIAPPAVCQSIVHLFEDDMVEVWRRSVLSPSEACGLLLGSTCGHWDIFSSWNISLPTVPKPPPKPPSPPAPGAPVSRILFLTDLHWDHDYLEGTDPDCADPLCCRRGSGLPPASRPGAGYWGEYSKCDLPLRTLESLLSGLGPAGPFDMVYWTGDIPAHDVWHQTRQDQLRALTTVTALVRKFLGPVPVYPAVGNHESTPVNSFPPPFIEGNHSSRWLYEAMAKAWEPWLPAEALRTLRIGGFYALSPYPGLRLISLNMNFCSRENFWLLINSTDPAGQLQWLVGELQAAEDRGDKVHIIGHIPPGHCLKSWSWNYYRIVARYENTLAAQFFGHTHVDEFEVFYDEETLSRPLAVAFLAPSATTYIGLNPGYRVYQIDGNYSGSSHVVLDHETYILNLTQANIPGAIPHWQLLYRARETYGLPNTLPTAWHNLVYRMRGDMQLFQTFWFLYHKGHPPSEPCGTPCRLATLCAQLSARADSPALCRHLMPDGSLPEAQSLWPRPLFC
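Human placenta-derived ASM preincubated with compound 10 min at room temperature, then reacted with 9 uM (final) fluorogenic HMU-PC substrate for 60 min at 37 C. Stop solution raises pH to 10; fluorescence read at Ex 386/Em 447 nm.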
TDP1 cell noCPT = qHTS for Inhibitors of human tyrosyl-DNA phosphodiesterase 1 (TDP1): qHTS in cells in absence of CPT. DT40 Tdp1-/- hTDP1 cells, no CPT, ATP luminescence, 48 h. Potency, µM (top dose mostly 46.2 µM), usual class: inhibitors. actives 15% (n = 420,000). AID 686978, 2013; note: nearly all actives have a fitted effect of over 55% in size
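DT40 Tdp1-/-;hTDP1 cells, no CPT (DMSO vehicle only), 400 cells/well; compounds pin-transferred; ≥48 hr, 37 °C; CellTiter-Glo 30 min RT dark, luminescence read.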
HepG2 tox = HepG2 cytotoxicity, counter-screen for TGF-b inhibitors | actives 0.76% (n = 410,000) | HepG2 CAGA-GFP viability, ATP luminescence, 18 h | Potency, µM (doses to about 46.1 µM), most hits filed as cytotoxic
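HepG2 CAGA-GFP cells (1000/well, DMEM with 1% FBS) received compound, then TGF-beta at 500 pg/mL final, and were incubated 18 hours at 37 degrees C. Viability was read by CellTiter-Glo luminescence. Media-only wells were set as complete cell-killing and DMSO as no toxicity.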
IL1B secr inh = inflammasome signaling inhibition, IL-1 beta readout | actives 4.7% (n = 360,000) | THP-1 LPS/ATP IL-1B secretion, AlphaLISA, 16 h; hits give low values | activity change, % at 57.5 µM; in the data active = activity change below about -50%; inconclusive = mostly about -30% to -49%
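Secreted IL-1B measured by AlphaLISA bead assay after 16 h compound exposure of THP-1 cells; compounds (final up to 57.5 uM) added 1 h before LPS (250 ng/mL) and ATP (1.25 mM) stimulation; lower signal means less secretion.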
TGFb inhibitor = TGF-b pathway inhibition. HepG2 CAGA-GFP TGF-b/SMAD3 reporter, GFP fluorescence, 18 h; TGF-beta stimulated, 500 pg/mL final. actives 1.2% (n = 410,000). Potency, µM (doses to about 46.1 µM), actives largely listed as inhibitors. AID 588855; note: nearly all actives have a fitted effect of over 65% in size
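HEPG2 CAGA-GFP reporter cells (1000/well, DMEM with 1% FBS) received compounds, then recombinant TGF-beta at 500 pg/mL final for 18 hours at 37 degrees C. Per-cell GFP summed per well was normalised to unstimulated and stimulated DMSO controls before curve fitting.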
Hits are given with their value; i = inactive; ? = inconclusive; nt = no result given; [ ] = another dose, or the depositor's remark. Unless noted, calls come from the whole dose curve; as a rule, active = well fitted curve in the direction sought with a large enough effect; inconclusive = small, poorly fitted or top-dose-only effect, or another doubt; inactive = no such curve, though single readings can be large; an effect the other way counts as inactive or inconclusive.

SMILES	TDP1 cell CPT	ASM inhibitor	TDP1 cell noCPT	HepG2 tox	IL1B secr inh	TGFb inhibitor
Cc1ccc(C(=O)N2CCN(C(=O)c3ccccc3)C2c2ccc(N(C)C)cc2)cc1 (stereo not drawn)	i	i	?	i	i	?
O=C(CN1CCN(S(=O)(=O)c2ccc(Br)cc2)CC1)N/N=C/c1ccc(Cl)c([N+](=O)[O-])c1	?	i	18µM	i	-90	i
COc1ccccc1-c1ncn(Cc2cccc(-c3ccccc3)c2)c1-c1cc(C)cc(C)c1	?	nt	14.6µM	nt	nt	nt
O=C(Nc1ccccc1Oc1cccnc1)C1CCCN(Cc2ccccc2O)C1 (stereo not drawn)	?	i	14.6µM	i	i	i
O=C(COC(=O)C(O)C(O)C(=O)OCC(=O)c1ccc(C(F)(F)F)cc1)c1ccc(C(F)(F)F)cc1 (stereo not drawn)	i	i	i	i	nt	i
NNC(=S)Nc1ccccc1Cl	?	i	7.3µM	i	i	i
O=C(NCCCN1CCN(c2ccccc2F)CC1)c1cc2c(s1)-c1ccccc1OC2	?	nt	?	i	nt	?
COC(=O)c1sc2ncccc2c1OCc1ccccc1Cl	i	i	?	i	i	i
O=C(CCNC(=O)c1ccc(Br)cc1)OCc1ccccc1Cl	i	i	i	i	i	i
COc1cc2c(cc1NC(=O)CN(C)Cc1cccc(OC)c1OC)oc1ccccc12	21µM	i	13µM	i	i	?
O=C1[O][Bi][O]c2ccccc21	i	nt	i	nt	nt	nt
Cc1ccccc1NC(=O)CSc1nc2c(oc3ccccc32)c(=O)n1-c1ccccc1F	?	nt	23.1µM	i	nt	?
O=C(c1ccc(Cl)c(S(=O)(=O)N2CCCC2)c1)N1CCCCC1	i	i	?	i	i	i
CCOC(=O)c1c(S(=O)(=O)N2CCCC(C(=O)Nc3cc(C)ccn3)C2)c(C)n(C)c1C (stereo not drawn)	i	nt	i	i	nt	i
CCOC(=O)c1c(C)sc(-c2c(-c3ccc4c(c3)OCCO4)[nH]c3c2c(=O)n(C)c(=O)n3C)c1O	18.4µM	nt	18.4µM	i	nt	i
Cc1ccc2oc(C(=O)NCC3CCOCC3)c(C)c2c1	i	i	i	i	i	i
Cn1ncc2nc(SCC(=O)Nc3ccc(Br)cc3F)n(Cc3ccccc3)c(=O)c21	?	nt	?	i	nt	i
CCc1ccc(NC(=O)Cn2nnc(C(=O)Nc3cc(C)ccc3OC)c2N)cc1	i	nt	i	i	nt	?
N#Cc1cccc(NC(=O)COC(=O)C2CCC2)c1	i	i	i	i	i	i
Cn1cccc1Cc1nnc(SCC(=O)Nc2ccccc2F)n1CCc1ccccc1	i	i	i	i	?	i
CCOc1ccc(OC(=O)c2cccc(S(=O)(=O)N3CCN(C)CC3)c2)cc1	i	i	i	i	i	i
CC(C)CN=C(NS(=O)(=O)c1ccccc1)C(Cl)(Cl)Cl	4.61µM	i	5.8µM	11.2µM	i	?
CCOC(=O)C1(Cc2ccc(OC)cc2)CCN(C(=O)CCn2cccn2)CC1	i	i	?	i	i	i
NC(=O)c1ccccc1NC(=O)CC12CC3CC(CC(C3)C1)C2	20.6µM	i	?	i	i	?
NC(c1csc(Nc2cc(NCc3ccco3)ncn2)n1)c1ccccc1Cl (stereo not drawn)	21µM	nt	15µM	i	-79	?
SMILES	TDP1 cell CPT	ASM inhibitor	TDP1 cell noCPT	HepG2 tox	IL1B secr inh	TGFb inhibitor
Cc1ccc(NC(=O)c2cccc(S(=O)(=O)N3CCN(c4ccc(F)cc4)CC3)c2)nc1	15µM	nt	?	i	i	?
O=C(NCc1ccco1)c1ccccc1	i	i	i	i	i	i
CC1CC(C)CN(S(=O)(=O)c2ccc(C(=O)Nc3sccc3C(N)=O)cc2)C1 (stereo not drawn)	18µM	i	21µM	i	i	?
CCOc1ccc(CCNC(=O)c2c(C)noc2C)cc1OCC	i	nt	i	i	i	i
CCN(C(=O)c1cc2cc3ccc(OC)cc3nc2o1)c1cccc(C)c1	23µM	nt	16µM	i	nt	i
CCc1nc2ccc(C(=O)NCCOc3ccc(OC)cc3)cn2c1N(CC)CCOC	?	nt	?	i	i	?
CCOCCCNC(=O)C(c1ccccc1)N(Cc1cccs1)C(=O)c1ccc(NC(C)=O)cc1 (stereo not drawn)	?	nt	16µM	i	nt	?
COC(=O)c1cc2c(cc1NC(=O)c1cnn(-c3ccccc3)c1-n1cccc1)OCO2	i	nt	i	i	nt	i
COc1cc2c(cc1NC(=O)COC(=O)[C@@H](NC(=O)c1ccccc1F)C(C)C)oc1ccccc12	?	i	21µM	i	i	i
CCOC(=O)Cc1nnc2c(Nc3ccccc3F)nc3nonc3n12	23µM	i	23µM	i	i	i
CCC(C)(C)n1nnnc1C(c1ccc2ncccc2c1)N1CCN(c2ccc(O)cc2)CC1 (stereo not drawn)	i	i	i	i	i	i
CCCOc1ccc(CCC(=O)N/N=C/c2ccncc2)cc1	26µM	i	?	i	i	i
COc1ccc(Cl)cc1NC(=O)Cn1c(=O)n(Cc2ccco2)c(=O)c2cccnc21	?	nt	16µM	i	nt	i
O=C(/C=C/c1ccc(Cl)cc1)Nc1nc(-c2cccs2)ns1	?	nt	?	i	nt	i
COc1ccc(-c2oc3ncn4nc(COc5cccc(C)c5C)nc4c3c2-c2ccc(OC)cc2)cc1	i	nt	i	i	nt	i
CCOC(=O)N1CCC(NC(=O)c2cc3c(C)nc4ccccc4c3o2)CC1	9.2µM	i	20.6µM	i	i	i
CCCCCCCCC(=O)N1CCN(c2cc3c(cc2F)c(=O)c(C(=O)O)cn3CC)CC1	i	i	i	i	i	i
C=CCC1(CC=C)CCCN1C(=O)C1CCC(=O)N(CCc2ccc(OC)cc2)C1 (stereo not drawn)	12µM	i	10µM	i	i	?
Cn1c2ccccc2c2nnc(SCCN3CCOCC3)nc21	?	i	i	i	i	i
